# Measurements as given in the OligoGym collection.
# Target: DHPS
# Experiment: pooled miR-30 sensor sort-seq; sequence = guide strand
# Details: shRNA
# Also: reference of the scale not given here.
row,Sequence,sensor-assay potency score (higher = more potent)
1,TTGTGCTGCACAAGGTAGCGAA,-0.894
2,TTCTGCTCCATCACCATCTGGT,0.0359
3,TACGTCCACCATGTTGTGCTGC,-0.635
4,ATTGACTTGCTGTACAGCGCGC,-0.633

# Target: DHX35
# Experiment: as above
# Details: shRNA
row,Sequence,sensor-assay potency score (higher = more potent)
1,TTGTAAACAACCGTTGTCCCAG,-0.562
2,TAGACTGAGGCAACTTGTCAAA,-1.05
3,ATAAGGGTTGTAAACAACCGTT,-1.1
4,TAGGCGACAGTCTTTGTCCAGA,-0.612
5,TAACACAAAACAGCGCACGAGT,-0.967
6,TTCATTCGTAGAGACATGCTTG,0.0862
